# According to PubChem BioAssay (Tox21):
# Records with an inconclusive call do not appear. Entries that show only a call come without a potency. Unmarked numbers belong to inactive results. The source made the active and inactive calls. Calls come from the whole dose curve.
# Target: Acetylcholinesterase (Homo sapiens) (UniProt P22303)
# Experiment: Acetylcholinesterase (AChE) small molecule antagonists: fluorescence cell-based qHTS assay (AID 1347398); note: nearly all actives have a fitted effect of over 50% in size
# Settings: SH-SY5Y cells; Potency: AChE activity; outcome: AChE activity; series mostly up to 115 µM
# Outline: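 Cellular AChE activity read as thiocholine from acetylthiocholine hydrolysis, detected by Thiolite Green fluorescence at 490/520 nm after 40 min at room temperature. Compounds were pre-incubated 30 min at 37 C on adherent SH-SY5Y cells.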
# Potency is the fitted concentration of half-maximal effect.
# Acetylcholinesterase (Homo sapiens), sequence (P22303 whole entry, looked up): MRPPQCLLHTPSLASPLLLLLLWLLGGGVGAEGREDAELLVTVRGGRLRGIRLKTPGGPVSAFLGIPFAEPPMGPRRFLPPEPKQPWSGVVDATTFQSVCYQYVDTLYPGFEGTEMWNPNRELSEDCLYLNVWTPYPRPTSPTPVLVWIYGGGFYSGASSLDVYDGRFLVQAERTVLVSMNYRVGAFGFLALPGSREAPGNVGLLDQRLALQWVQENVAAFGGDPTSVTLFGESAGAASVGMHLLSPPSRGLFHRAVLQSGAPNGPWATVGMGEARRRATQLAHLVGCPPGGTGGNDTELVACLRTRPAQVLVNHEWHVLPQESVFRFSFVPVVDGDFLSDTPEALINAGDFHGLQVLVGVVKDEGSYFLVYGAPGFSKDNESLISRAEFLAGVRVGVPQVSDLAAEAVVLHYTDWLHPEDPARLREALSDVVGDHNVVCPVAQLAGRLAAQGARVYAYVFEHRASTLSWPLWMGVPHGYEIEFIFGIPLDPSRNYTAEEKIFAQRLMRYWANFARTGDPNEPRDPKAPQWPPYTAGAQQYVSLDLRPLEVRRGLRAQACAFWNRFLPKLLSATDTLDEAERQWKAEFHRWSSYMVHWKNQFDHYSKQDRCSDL
SMILES,Potency,"activity change, negative = inhibition"
Cc1cn([C@H]2C[C@H](N=[N+]=[N-])[C@@H](CO)O2)c(=O)[nH]c1=O,inactive,–
CCn1cc(C(=O)O)c(=O)c2cc(F)c(N3CCNCC3)nc21,inactive,–
CCCCCCCCCCCCI,inactive,–
O=C(Nc1ccc(C(=O)O)c(O)c1)c1ccccc1,inactive,–
CCCCCCCC(=O)Oc1c(Br)cc(C#N)cc1Br,inactive,–
CCC(O)OCCCOC (stereo not given),inactive,–
Cc1ccccc1Cl,inactive,–
Cc1cccc(OCC(O)CNC(C)(C)C)c1C (stereo not given),inactive,–
CC(=O)O[C@H]1C[C@@H]2CC[C@@]1(C)C2(C)C,inactive,–
CC1(C)OC[C@@H]2O[C@@]3(C(=O)O)OC(C)(C)O[C@H]3[C@@H]2O1,inactive,–
O=C1CC(c2ccc(Cl)cc2)CC(=O)N1,inactive,–
O=C1CCc2ccccc2O1,inactive,–
COCCOCCOCCO,inactive,–
c1cc(CN2CCCCC2)cc(OCCCNc2nc3ccccc3s2)c1,13.8 µM (active),–
N#Cc1cc2ccccc2c2ccccc12,inactive,–
CN1CCN(C)CC1,inactive,–
CCCCCCCCOC(C)=O,inactive,–
CNC1(C)C2CCC(C2)C1(C)C (stereo not given),inactive,–
CCCOC(=O)CCCCC(=O)OCCC,inactive,–
Cc1cccc(C(=O)O)c1,inactive,–

SMILES,Potency,"activity change, negative = inhibition"
COC(=O)c1ccccc1C,inactive,–
CCO/C([O-])=N/c1c[n+](N2CCOCC2)no1,inactive,–
CC(C)(C)c1ccc(O)c(C(C)(C)C)c1,inactive,–
CCC(=O)OCc1ccccc1,inactive,–
Oc1ccccc1F,inactive,–
CCC(=O)CC(C)CC (stereo not given),–,1.06% [at 0.439 µM]
NNc1nc(-c2ccc([N+](=O)[O-])cc2)cs1,inactive,–
OC1OC[C@@H](O)[C@H](O)[C@H]1O (stereo not given in full),inactive,–
Nc1nc2ccccc2[nH]1,inactive,–
Cc1ccc(C(=O)O)o1,inactive,–
CCCCC(=O)O[C@]1(C(=O)CO)[C@@H](C)C[C@H]2[C@@H]3CCC4=CC(=O)C=C[C@]4(C)[C@@]3(F)[C@@H](O)C[C@@]21C,inactive,–
CC1=C(C/C=C(\C)CCC[C@H](C)CCC[C@H](C)CCCC(C)C)C(=O)c2ccccc2C1=O,inactive,–
C=CC(=O)Nc1cc2c(Nc3ccc(F)c(Cl)c3)ncnc2cc1OCCCN1CCOCC1,inactive,–
O[C@@H](c1cc(C(F)(F)F)nc2c(C(F)(F)F)cccc12)[C@H]1CCCCN1,inactive,–
CCCCCCCCCCCCCCCCCC#N,inactive,–
CCOc1ccc(NC(C)=O)cc1,inactive,–
CCNc1ccccc1,inactive,–
CC(C)(C)c1cccc(C(C)(C)C)c1O,inactive,–
CN(C)CCN1CCOCC1,inactive,–
CC(C)(C)c1cc(CCC(=O)OCC(COC(=O)CCc2cc(C(C)(C)C)c(O)c(C(C)(C)C)c2)(COC(=O)CCc2cc(C(C)(C)C)c(O)c(C(C)(C)C)c2)COC(=O)CCc2cc(C(C)(C)C)c(O)c(C(C)(C)C)c2)cc(C(C)(C)C)c1O,inactive,–
